Results: PubChem BioAssay AID651640 (Broad Institute, 2012)
“And” between values parts separate entries of the source, which are not always exact repeats. Equal entries are not always repeated. Out of some 350,000 compounds screened, about 6,000 (1.7%) were called active. Another 5% or so got no clear call; they are omitted. Only a selection was taken, and actives are over-represented in it overall. Unmarked numbers belong to inactive results. No stated cut-off is given here; in the data, active means CPE inhibition above about 20% (passing the limit was not always enough); inconclusive means no clear call, values can overlap the other calls; tested in BHK-21 cells.

Test: protection of cells from dengue 2 killing – plate reader, single concentration, primary screen (AID 651640);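 further: 0% = median of neutral control wells and 100% = median of positive control wells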
Conditions: DENV2-infected cells, cytopathic effect rescue, at 9.99 µM, stronger effect = higher value

SMILES | CPE inhibition
COc1ccc(NC(=O)Nc2ccc3c(c2)C(=O)N([C@@H](C)CO)C[C@@H](C)[C@@H](CN(C)S(=O)(=O)c2ccc(C)cc2)OCCCC[C@H](C)O3)cc1 | -2.48%
O=S(=O)(c1ccccc1)N1CC[C@@H]2[C@@H](CO)Nc3ccc(C#Cc4cccc(F)c4)cc3[C@@H]21 | 1.91%
O=C(NCc1cc(F)cc(C(F)(F)F)c1)C1CCC(=O)N(C2CCCC2)C1 (centres undefined) | 0.846%
CC(C)C1C(=O)N(Cc2cn(CCC3OCCO3)nn2)CCS(=O)(=O)N1Cc1ccc(-c2ccccc2C(F)(F)F)cc1 (centres undefined) | -6.47%
C[C@H]1CN([C@@H](C)CO)C(=O)Cc2cc(NC(=O)CCCCCC(=O)Nc3ccccc3N)ccc2O[C@@H]1CN(C)Cc1ccncc1 | -3.1%
Cc1ccc(S(=O)(=O)N(C)C[C@@H]2OCCCC[C@@H](C)Oc3ccc(NS(=O)(=O)c4ccccc4)cc3C(=O)N([C@H](C)CO)C[C@@H]2C)cc1 | 0.648%
O=C(C[C@@H]1C=C[C@H](NC(=O)CCN2CCCCC2)[C@H](CO)O1)NCc1ccc(Cl)c(Cl)c1 | 0.258%
CNC(=O)C[C@H]1CC[C@H]2[C@@H](COc3ccc(NS(=O)(=O)c4ccc(F)cc4)cc3C(=O)N2C)O1 | -4.93%
C/C=C/c1ccc([C@@H]2[C@H](CO)N(CC3CCCC3)C23CN(C(=O)CC)C3)cc1 | 2.47%
C/C=C/c1cnc2c(c1)C(=O)N([C@H](C)CO)C[C@H](C)[C@H](CN(C)C(=O)c1cccc(F)c1)O2 | -1%
CN1c2ccc(-c3cccc(C#N)c3)cc2[C@@H]2[C@@H](CCN2C(=O)C2CCC2)[C@@H]1CO | -11%
Cc1cccc(C(=O)NC2CCN(CC(=O)Nc3cccc(Cl)c3)CC2)c1 | 39% (active)
C[C@@H]1CN([C@H](C)CO)C(=O)c2cc(NC(=O)CCCCCC(=O)Nc3ccccc3N)ccc2O[C@@H]1CN(C)Cc1ccncc1 | -1.11%
CN1C[C@@H]2[C@H](c3ccccc31)[C@H](CO)N2C(=O)Nc1ccc(F)cc1 | -5.89%
CC(=O)NCCNC(=O)c1cc(-c2cccc3ccccc23)nc2ccccc12 | 2.13%
C/C=C/c1ccc([C@@H]2[C@H](CO)N(CCC(F)(F)F)C23CN(C(=O)CC)C3)cc1 | 8.21%
CCCCCCN1CCN(C2CN(Cc3cn(Cc4ccc(F)cc4)nn3)S(=O)(=O)C2)CC1 (centres undefined) | -0.218%
C[C@@H]1CN([C@H](C)CO)C(=O)c2cccc(NC(=O)C3CCCCC3)c2O[C@@H]1CN(C)C(=O)NC1CCCCC1 | 21.7% (active)
O=C(NCC[C@H]1CC[C@@H](NC(=O)C2CC2)[C@H](CO)O1)c1ccc(F)cc1 | -2.58%
CCCNC(=O)N1[C@@H](C#N)[C@H](c2ccc(-c3ccc(C(=O)N(C)C)cc3)cc2)[C@@H]1CO | -5.96%
COc1ccc(CN(C)C[C@H]2OCCCC[C@H](C)Oc3ccc(NC(=O)Nc4ccc5c(c4)OCO5)cc3C(=O)N([C@H](C)CO)C[C@@H]2C)cc1 | -3.02%
CCCC#Cc1ccc([C@@H]2[C@@H](C#N)N(C(=O)C3CCCC3)[C@@H]2CO)cc1 | -5.75%

SMILES | CPE inhibition
COc1ccc2c3c([nH]c2c1)[C@@H](CO)N(Cc1ccccc1F)CC31CN(C(=O)C2CC2)C1 | 2.19%
CCCC#Cc1cnc2c(c1)C(=O)N([C@H](C)CO)C[C@@H](C)[C@@H](CN(C)C(=O)Nc1ccccc1F)O2 | -4.21%
Cc1ccc2c(c1)NC(=O)[C@@]1(C)[C@@H](c3ccccc3)[C@H]3COc4ccc(Cl)cc4[C@@H]3N1C2=O | 82.7% (active)
C[C@H](CO)N1C[C@H](C)[C@@H](CN(C)Cc2ccc(C(F)(F)F)cc2)Oc2c(NC(=O)NC3CCCCC3)cccc2C1=O | 37.7% (active)
N#Cc1cccc(-c2ccc([C@H]3[C@@H](CO)N[C@@H]3CNC(=O)C3CCC3)cc2)c1 | -1.99%
COc1ccc(NC(=O)Nc2ccc3c(c2)CC(=O)N([C@@H](C)CO)C[C@@H](C)[C@@H](CN(C)Cc2ccc(C(F)(F)F)cc2)O3)cc1 | -24.3%
CN(C)C(=O)C[C@@H]1C[C@@H]2c3cc(NC(=O)NC4CCCCC4)ccc3O[C@@H]2[C@H](CO)O1 | -9.26%
COc1cccc(NC(=O)N[C@@H]2CC[C@H](CC(=O)Nc3ccccc3)O[C@@H]2CO)c1 | 3.12%
O=C(C[C@H]1CC[C@H](NC(=O)CCN2CCCCC2)[C@@H](CO)O1)Nc1ccccc1 | -7.71%
O=C(O)C1C2C=CC(C2)C1C(=O)NCc1ccccc1 (centres undefined) | 23.9% (active)
COC(=O)[C@@H]1[C@@H](CO)[C@@H]2Cn3c(ccc(C4=CCCC4)c3=O)[C@@H]2N1Cc1cncnc1 | -0.488%
COc1cccc(-c2ccc3n(c2=O)C[C@H]2[C@H](CO)[C@@H](C(=O)N4CCCCC4)N(C)[C@@H]32)c1 | 5.67%
CCC(=O)Nc1ccc2c(c1)C(=O)N(C)C[C@H](OC)[C@@H](C)CN(Cc1cccnc1)[C@H](C)CO2 | 3.46%
COc1ccc(C2CC(c3cccs3)=NN2C(=O)CCC(=O)O)cc1OC (centres undefined) | 36.9% (active)
CCCNC(=O)[C@@H]1[C@@H](CO)[C@@H]2Cn3c(cccc3=O)[C@H]1N2C(=O)C1CC1 | -2.53%
COc1cccc(CNC(=O)C[C@H]2CC[C@@H](NC(C)=O)[C@@H](CO)O2)c1 | -0.331%
C[C@@H]1CN([C@H](C)CO)C(=O)c2ccccc2-c2ccccc2CO[C@H]1CN(C)C(=O)CCC(F)(F)F | 1.69%
CCOc1ccc(Oc2nc(C)cc(OC)n2)nn1 | 71.4% (active)
C[C@@H]1CCCCO[C@@H](CN(C)S(=O)(=O)c2cn(C)cn2)[C@H](C)CN([C@H](C)CO)C(=O)c2cc(NS(=O)(=O)c3ccc(Cl)cc3)ccc2O1 | 3.2%
CCS(=O)(=O)N1CC2(CN(Cc3ccccc3)[C@@H](CO)c3c2c2ccc(OC)cc2n3C)C1 | 6.33%
C[C@@H](O)C#Cc1ccc([C@H]2[C@H](CO)N3CCCCN(C(=O)c4ccc(F)cc4)C[C@@H]23)cc1 | 22.8% (active)
Cc1cccc(-c2ccc([C@@H]3[C@H](CO)N4CCCCN(Cc5ccncc5)C[C@@H]34)cc2)c1 | -6.55%

SMILES | CPE inhibition
C[C@@H]1CN([C@H](C)CO)C(=O)c2cc(NC(=O)Cc3ccccc3)ccc2O[C@@H]1CN(C)CC1CCCCC1 | -0.335%
C[C@H](CO)N1C[C@H](C)[C@H](CN(C)C(=O)C2CCC2)Oc2ncc(C#CCc3ccccc3)cc2C1=O | -7.04%
CCCC#Cc1ccc([C@@H]2[C@@H](CO)N3C(=O)CN(C(=O)c4ccncc4)C[C@@H]23)cc1 | 0.156%
N#C[C@H]1[C@H](c2ccc(C#Cc3ccc(F)cc3)cc2)[C@@H](CO)N1C(=O)C1CCCC1 | 22.7% (active)
C[C@@H]1CCCCO[C@H](CN(C)Cc2ccc3c(c2)OCO3)[C@H](C)CN([C@@H](C)CO)C(=O)c2cc(NS(=O)(=O)c3cccs3)ccc2O1 | -2.06% and 0.641%
COc1cc(CN2CC3(CN(S(=O)(=O)c4cn(C)cn4)C3)c3c(n(C)c4cc(OC)ccc34)[C@H]2CO)cc(OC)c1 | 58.8% (active)
CO[C@H]1CN(C)C(=O)c2cc(NS(=O)(=O)c3ccccc3)ccc2OC[C@H](C)NC[C@@H]1C | 27.3% (active)
COc1ccccc1C(=O)Nc1ccc2c(c1)OC[C@@H](C)NC[C@H](C)[C@@H](OC)CN(C)C2=O | -3.53%
C[C@H](O)C#Cc1ccc([C@H]2[C@H](CO)N3CCCCN(C(=O)c4ccc(F)cc4)C[C@@H]23)cc1 | 41.2% (active)
CC(C)NC(=O)N(C)C[C@H]1Oc2c(NC(=O)C3CCCCC3)cccc2C(=O)N([C@@H](C)CO)C[C@H]1C | -3.61%
C[C@@H]1CCCCO[C@H](CN(C)Cc2ccccc2)[C@H](C)CN([C@@H](C)CO)C(=O)c2cc(NC(=O)Nc3cccc4ccccc34)ccc2O1 | -25.3%
O=C(O)c1ccc(N/N=C/c2cn(-c3ccccc3)nc2-c2cccs2)cc1 | -1.67%
CCC(=O)N1CCCCN2[C@H](C1)[C@@H](c1ccc(/C=C/c3ccccc3)cc1)[C@@H]2CO | -4.84%
Cc1ccc(S(=O)(=O)CCC(=O)OCC(=O)NCCc2ccc(S(N)(=O)=O)cc2)cc1 | 2.48%
O=C(NC(=S)Nc1ccc(S(=O)(=O)Nc2ncccn2)cc1)c1cccc(Br)c1 | -1.82%
O=C(c1ccncc1)N1CC(=O)N2[C@H](CO)[C@@H](c3ccc(-c4cccnc4)cc3)[C@H]2C1 | -6.23%
CNS(=O)(=O)c1cccc(C(=O)OCC(=O)N2c3ccccc3NC(=O)C2(C)C)c1 | 28.3% (active)
CC(C)C#Cc1ccc([C@H]2[C@H](CO)N3CCCCN(C(=O)c4ccc(F)cc4)C[C@@H]23)cc1 | 10.5%
COCC(=O)N1[C@H](C(=O)N2CCN(C)CC2)[C@@H](CO)[C@@H]2Cn3c(ccc(C4=CCCC4)c3=O)[C@@H]21 | -7.88%
CC(C)NC(=O)N1CCCCN2[C@H](CO)[C@@H](c3ccc(Br)cc3)[C@H]2C1 | -4.94%
